From PubChem
Only some compounds are listed: those with a hit (about 5.7% of all), similar ones and a draw of the others.
PI5P4Ka inh: qHTS for Inhibitors of phosphatidylinositol 5-phosphate 4-kinase (PI5P4K) | Phosphatidylinositol 5-phosphate 4-kinase type-2 alpha (Homo sapiens), P48426 | PI5P4Kalpha enzyme, ADP-Glo luminescence, 60 min; stronger effect = lower value | max response, % | 330,000 compounds, 1.2% hits; active means max response of -50% or lower; inconclusive means between -30% and -50%; inactive means -30% or higher; further: value at the top dose of about 77 µM; on the % scale 0 is the no-effect control and ±100 the full control effect
Target sequence (P48426 whole entry, looked up): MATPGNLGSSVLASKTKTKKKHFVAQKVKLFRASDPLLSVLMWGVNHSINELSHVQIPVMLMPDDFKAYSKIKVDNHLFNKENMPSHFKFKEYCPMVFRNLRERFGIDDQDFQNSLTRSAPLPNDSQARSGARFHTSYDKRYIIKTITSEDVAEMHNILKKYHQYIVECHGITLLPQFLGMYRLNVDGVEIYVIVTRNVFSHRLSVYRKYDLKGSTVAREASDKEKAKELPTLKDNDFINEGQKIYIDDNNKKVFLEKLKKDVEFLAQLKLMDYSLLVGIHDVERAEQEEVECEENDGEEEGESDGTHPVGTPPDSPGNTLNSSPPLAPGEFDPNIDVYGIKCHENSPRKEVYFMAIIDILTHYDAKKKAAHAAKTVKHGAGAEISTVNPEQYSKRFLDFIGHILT
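ADP-Glo luminescence end-point after a 60 min room-temperature kinase reaction. PI5P4Kalpha and substrate in HEPES pH 7.4 buffer with EGTA, 0.1% CHAPS and 5% DMSO; ATP at 5 microM final.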
BAZ2B block: qHTS Assay for Inhibitors of BAZ2B; AlphaScreen BAZ2B-H3K14Ac peptide displacement; Potency, µM (highest dose often 114 µM), without a hit: top-dose activity change, negative = inhibition, hits mostly inhibitors; 360,000 compounds, 4.4% hits; further: potency means the concentration at half of the fitted maximal effect; on the % scale 0 is the no-effect control and ±100 the full control effect; nearly all actives have a fitted effect of over 60% in size
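Multi-concentration screen (max 110 uM) measuring displacement of acetylated histone H3 peptide from BAZ2B by AlphaScreen, using 50 nM protein, 50 nM peptide and 10 ug/mL streptavidin donor plus Ni-chelate acceptor beads.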
KDM4E inh: qHTS Assay for Inhibitors of Human Jumonji Domain Containing 2E (JMJD2E); JMJD2E catalytic domain, FDH-coupled NADH fluorescence (FDH is formaldehyde dehydrogenase); Potency, µM (highest dose often 57.1 µM), for the others: at the top dose activity change, negative = inhibition, actives largely listed as inhibitors; 230,000 compounds, 1.6% hits; active means well fitted inhibition curve with a large enough effect, not every such curve was filed as active; inconclusive means small, poorly fitted or top-dose-only effect, or another doubt; inactive means no such curve, though single readings can be large or run the other way;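 further: potency means the concentration at half of the fitted maximal effect; 0% = wells with enzyme and -100% = buffer wells without enzyme; nearly all actives have a fitted effect of over 50% in size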
JMJD2A Tudor: qHTS Assay for Inhibitors of JMJD2A-Tudor Domain; Lysine-specific demethylase 4A (Homo sapiens), O75164; AlphaScreen JMJD2A-Tudor / H3K4me3 peptide binding; Potency, µM (series often up to 114 µM), for the others: at the top dose activity change, negative = inhibition, hits mostly inhibitors; 390,000 compounds, 4.4% hits; further: potency means the concentration at half of the fitted maximal effect; on the % scale 0 is the no-effect control and ±100 the full control effect; nearly all actives have a fitted effect of over 50% in size
L3MBTL1 inh: qHTS Assay for the Inhibitors of L3MBTL1. Lethal(3)malignant brain tumor-like protein 1 (Homo sapiens), Q9Y468. AlphaScreen L3MBTL1–H3K9me1 peptide binding. Potency, µM (series often up to 57.1 µM), inactives show at the highest dose activity, negative = inhibition, hits mostly inhibitors. 230,000 compounds, 0.66% hits; further: potency means the concentration at half of the fitted maximal effect; on the % scale 0 is the no-effect control and ±100 the full control effect; nearly all actives have a fitted effect of over 60% in size
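Displacement of a biotinylated histone H3(1-15) peptide monomethylated at Lys9 (75 nM) from L3MBTL1 (50 nM) was measured by AlphaScreen after a 30 min room-temperature compound incubation; cefsulodin titration served as intraplate control.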
HP1b binding inh: HTS for Inhibitors of HP1-beta Chromodomain Interactions with Methylated Histone Tails; AID 540317, 2011; Potency, µM (highest dose often 114 µM), inactives show top-dose activity change, negative = inhibition, actives largely listed as inhibitors; AlphaScreen HP1-beta / biotin-H3K9me3 peptide binding; Chromobox protein homolog 1 (Homo sapiens), P83916; 390,000 compounds, 0.56% hits; further: potency means the concentration at half of the fitted maximal effect; nearly all actives have a fitted effect of over 70% in size
Target sequence (P83916 whole entry, looked up): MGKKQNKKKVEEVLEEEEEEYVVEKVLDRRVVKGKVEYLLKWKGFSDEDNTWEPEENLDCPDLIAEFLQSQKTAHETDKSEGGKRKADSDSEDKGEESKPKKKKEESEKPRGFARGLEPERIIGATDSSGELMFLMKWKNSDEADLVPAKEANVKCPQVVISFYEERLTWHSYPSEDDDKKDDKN
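HP1-beta protein (50 nM final) preincubated 30 min at room temperature with biotinylated H3(1-18)K9me3 peptide (50 nM) in PBS pH 7.4, 0.01% Tween-20, then compound added for 30 min. AlphaScreen streptavidin donor/nickel chelate acceptor beads (10 ug/mL final), 30 min dark, luminescence read.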
* hit, by the source's call; ? = inconclusive; . = no result shown; [ ] = another dose, or the depositor's remark. Unless noted, the call rests on the fitted dose curve; in most records, active means well fitted inhibition curve with a large enough effect; inconclusive means small, poorly fitted or top-dose-only effect; inactive means no such curve, though single readings can be large or run the other way.

SMILES	PI5P4Ka inh	BAZ2B block	KDM4E inh	JMJD2A Tudor	L3MBTL1 inh	HP1b binding inh
S=C(N/N=C/c1ccc(Br)cc1)N1CCCCC1	0	7.9µM*	.	?	?	11%
O=C1NC(=O)/C(=C/c2cccc(O)c2)N1	-64*	-28%	?	-7%	50%	29%
O=C(/C=C/c1ccco1)Oc1ccc(C(=S)N2CCOCC2)cc1	?	-34%	-5%	18µM*	.	-20%
CC(C)n1c(CNC(=O)c2ccccc2F)nnc1SCC(=O)NC1CCCCC1	-71*	.	.	0%	.	25%[57 µM]
COc1ccc(N2CCN(Cc3nc4ccsc4c(=O)[nH]3)CC2)cc1	.	?	0%	56µM*	.	7%
O=[N+]([O-])c1ccccc1/C=C/c1ccc2ccccc2n1	-2	?	.	40µM*	-14%	-12%
CCOC(=O)[C@]12CCCC=C1N(Cc1ccc(Cl)cc1Cl)C(=O)[C@H](CC(=O)NCc1cccs1)C2	13	.	.	.	.	.
CCSc1nnc(NC(=O)c2nc(S(=O)(=O)Cc3ccc(F)cc3)ncc2Cl)s1	-30	?	.	2.8µM*	.	10%[57 µM]
Cc1ccc(-c2nc3ccccc3[nH]2)cc1NC(=O)COc1ccccc1[N+](=O)[O-]	.	-25%	.	-4%	.	14%
COc1ccc(NCC(=O)Nc2ccc(C#N)cc2)cc1Cl	.	?	5%	-26%	.	19%
CN(C)CCN(C(=O)c1ccc2c(c1)OCCO2)c1nc2cc3c(cc2s1)OCO3	-2	?	.	?	.	-25%
CCCOc1ccc(F)cc1-c1cc(C(=O)NCc2ccccc2OC)[nH]n1	-2	.	.	.	.	.
CCCN(CCC)C(=O)NC1CC(=O)N(c2ccc(OC)cc2)C1 (configuration not stated)	-6	-4%	5%	-1%	-8%	25%
CCc1ccc(NC(=O)Cn2cc(S(=O)(=O)c3ccc(F)cc3)c(=O)c3cc(OC)ccc32)cc1	.	4%	.	2%	.	53%
Clc1ccccc1C(c1ccccc1)(c1ccccc1)n1ccnc1	-17	22µM*	-1%	28µM*	?	-16%
Cc1ccc(-c2csc3ncnc(NCCC(=O)O)c23)cc1	?	17%	.	-13%	63%	66%
CC[N+]1(C)CCC(O)(/C=C/c2ccccc2)C(C(=O)/C=C/c2ccccc2)C1 (configuration not stated)	0	.	.	40µM*	.	71µM*
CC(Sc1nnc(COc2ccc([N+](=O)[O-])cc2)n1C)C(=O)O (configuration not stated)	-6	-3%	-6%	-10%	7%	5%
Cc1ccc(NC(=O)CSc2nc(=O)cc(N)n2-c2ccccc2)cc1	8	-3%	8%	2%	.	36%
COc1ccccc1C(=O)N/C(=C/c1ccco1)C(=O)Nc1cccc(C(=O)O)c1	?	?	.	79µM*	.	4%
CC(=O)C1=C(C)OC(N)=C(C#N)C1c1cc2cccc(C)c2nc1Cl (configuration not stated)	.	5%[57.1 µM]	?	-19%	1%	38%
COc1cc(NC(=O)c2cc([N+](=O)[O-])ccc2N2CCOCC2)ccc1NC(=O)c1ccco1	0	71µM*	.	-29%	.	-1%
COc1ccc(NS(=O)(=O)c2ccc(-c3n[nH]c(=S)n3Cc3ccccc3)cc2)cc1	-6	-35%	5%	25µM*	-15%	-15%
O=C(NCCc1ccccc1)C1CCN(Cc2cc3ccccc3n2Cc2cccc(Cl)c2)CC1	.	-11%	.	-20%	.	-5%
CCC(COC(=O)c1ccccc1)Oc1cc(NCc2ccccc2)c2ncn(C(C)C)c2c1 (configuration not stated)	-2	.	.	45µM*	?	-21%
SMILES	PI5P4Ka inh	BAZ2B block	KDM4E inh	JMJD2A Tudor	L3MBTL1 inh	HP1b binding inh
Cc1ccc(NC(=O)Cn2c(=O)n(Cc3ccc(F)cc3)c(=O)c3cccnc32)cc1C	.	-2%	.	-9%	.	32%
Cc1ccccc1NC(=O)CSc1n[nH]c(-c2ccccn2)n1	-5	2.8µM*	.	3.5µM*	.	60%
CC(C)CC1=NN2C(=N)/C(=C\c3coc4ccccc4c3=O)C(=O)N=C2S1	-53*	-9%	?	-4%	.	61%
COc1ccccc1/C=C(/C(=O)NCCCn1ccnc1)c1ccccc1	3	?	6%	-26%	-15%	34%
CC(=O)Nc1ccc(NCN2C(=O)C3C4CCC(C4)C3C2=O)cc1 (configuration not stated)	-4	6%	6%	44%	?	15%
COCCNC(=S)N1CCN(c2nc(-c3ccc(Cl)cc3)cs2)CC1	0	-31%	.	32µM*	-1%	6%
COc1ccc(CN(CC(O)COc2cccc3[nH]cc(C)c23)C(C)(C)C)cc1 (configuration not stated)	-4	?	.	50µM*	.	?
CC(C)CN(C(=O)COC(=O)c1cc2c(s1)CCC2)C1CCS(=O)(=O)C1 (configuration not stated)	-62*	56µM*	?	?	20µM*	-12%
CCN(c1ccccc1)S(=O)(=O)c1cc2c3c(c1)C(C)C(=O)N3CCC2 (configuration not stated)	-1	-1%	.	-4%	.	32%
O=C(CCCN1C(=O)S/C(=C\C=C\c2ccccc2)C1=O)Nc1ccc(C(=O)O)cc1	-2	56µM*	.	-19%	.	1%
CCCn1cc(S(=O)(=O)c2ccccc2)c(=O)c2cc(F)c(N3CCCCCC3)cc21	.	7%	.	-9%	.	49%
CC[C@@]12C(=O)N(c3cccc(Cl)c3)C(=O)N1[C@H](c1ccc(Br)cc1)[C@@H]1C(=O)N(C(C)(C)C)C(=O)[C@@H]12	?	11%	.	79µM*	0%	9%
CN(C(=O)CN1CCN(c2ccccc2F)CC1)C1CCCc2ccccc21 (configuration not stated)	-5	?	.	-17%	.	26%
COc1ccc(/C=N/N(C)c2cc(=O)n(C)c(=O)[nH]2)cc1OC	-2	79µM*	?	-17%	-2%	28%
CC(=O)n1cc([C@@H]2C=C(C(=O)NCc3ccccc3)O[C@H](OCc3ccc(CO)cc3)C2)c2ccccc21	-22	-15%	10µM*	-27%	.	27%
COc1ccc(O)c(/C=N/NC(=O)c2cc(=O)[nH]c3ccccc23)c1	5	?	7.1µM*	-20%	?	18%
COc1ccccc1NC(=O)c1cccc(S(=O)(=O)N2CCCCCC2)c1	.	10%	.	9%	.	39%
O=c1c2ccccc2c(/C=N/n2cnnc2)c(O)n1-c1ccccc1	.	?	?	89µM*	-10%	19%
